# High-throughput results from PubChem.
# TRHR PAM: qHTS for Small Molecule Agonists and Allosteric Enhancers of Human TRH Receptor: Primary Screen for Enhancers; Thyrotropin-releasing hormone receptor (Homo sapiens), P34981; TRHR cells, fluo-8 calcium fluorescence, EC20 TRH enhancement; enhancement, % at 2 µM; 0.66% of 360,000 active; AID 493056, 2011; in the data active = enhancement above about 30%; also: 0% is about no effect
#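 TRHR-expressing cells loaded with fluo-8 calcium dye were read kinetically (ex 480/em 530) during compound addition, then stimulated with an EC20 of TRH (10 nM final). Enhancement of the Gq-mediated intracellular calcium response was scored.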
# D1 antagonist: Antagonist of Human D 1 Dopamine Receptor: qHTS; HEK293 TREx D1 cells, calcium flux, dopamine EC80; active compounds read low; 3.2% of 360,000 active; D(1A) dopamine receptor (Homo sapiens), P21728; activity change, negative = inhibition, % at 10 µM; in the data active = activity change below about -30%; also: % is scaled to controls: 0 for no effect and ±100 for the full control effect
# Target sequence (P21728 whole entry, looked up): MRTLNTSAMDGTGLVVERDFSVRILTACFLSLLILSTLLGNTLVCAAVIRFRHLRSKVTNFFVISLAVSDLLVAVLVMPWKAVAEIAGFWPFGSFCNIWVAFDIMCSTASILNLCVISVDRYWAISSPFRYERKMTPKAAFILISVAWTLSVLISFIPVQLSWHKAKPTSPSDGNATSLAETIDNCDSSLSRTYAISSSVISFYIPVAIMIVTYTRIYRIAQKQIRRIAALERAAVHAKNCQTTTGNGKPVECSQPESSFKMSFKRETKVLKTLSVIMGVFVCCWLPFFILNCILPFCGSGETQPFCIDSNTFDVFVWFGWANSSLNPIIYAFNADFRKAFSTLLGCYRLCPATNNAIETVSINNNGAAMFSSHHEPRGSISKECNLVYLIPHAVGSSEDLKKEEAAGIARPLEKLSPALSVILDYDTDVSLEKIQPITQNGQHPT
#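 Tetracycline-induced HEK293 Trex D1 cells, force-coupled to calcium, dye-loaded; compounds added and read 180 s, then EC80 dopamine added and calcium flux tracked kinetically another 180 s.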
# D1 potentiator: Potentiators of Human D1 Dopamine Receptor: qHTS | HEK293 TREx D1 cells, calcium flux, dopamine EC20 potentiation | 0.036% of 360,000 active | D(1A) dopamine receptor (Homo sapiens), P21728 | potentiation, % at 10 µM; in the data active = potentiation above about 30%; also: 0% is about no effect
# D1 agonist: Allosteric Agonists of the Human D1 Dopamine Receptor: qHTS. D(1A) dopamine receptor (Homo sapiens), P21728. HEK293 T-REx D1 cells, calcium flux, agonist mode. activation, % at 2 µM. 1% of 360,000 active. AID 504660, 2011; also: 0% is about no effect
#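 Tetracycline-induced HEK293 TREx D1 cells, force-coupled to calcium signalling, were dye-loaded with a no-wash calcium kit. Compound was pin-added after a 10 s baseline. Fluorescence was read kinetically at 1 cycle/s for 180 s, with calcium rises flagged as agonism.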
# TRHR agonist: qHTS for Small Molecule Agonists and Allosteric Enhancers of Human TRH Receptor: Primary Screen for Agonists | activation, % at 2 µM | Thyrotropin-releasing hormone receptor (Homo sapiens), P34981 | 0.18% of 360,000 active | AID 493084, 2011 | TRHR cells, calcium flux fluo-8, FDSS agonist mode; also: 0% is about no effect
#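 TRHR-expressing cells loaded with fluo-8 calcium dye; 23 nL library compound pin-transferred, kinetic FDSS fluorescence (Ex 480/Em 530) recorded about 180 s for agonist-induced calcium release, before a 10 nM TRH EC20 addition for potentiator mode.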
# Starred values were filed as active, the others as inactive; · = no result given; ! = not active in a repeat. An excerpt weighted towards active compounds, which were near 4.7% of everything screened. Rule as the data show it, unless noted: active = activation above about 30%; inactive = the rest.
SMILES,TRHR PAM,D1 antagonist,D1 potentiator,D1 agonist,TRHR agonist
COc1cccc(Nc2nnc(-c3cc4ccc(O)cc4oc3=O)s2)c1,5,-28,7,369*,70*
Cc1ccc(F)cc1NCC(=O)Nc1ccc(Br)cc1,0,4,-3,1,0
Cc1ncc(CN2CCCC(C(=O)Nc3ccc(-c4cccc(F)c4)cc3)C2)cn1 (centres undefined),-5,-33*,-2,29,0
COc1ccc(CN=C2Nc3ccccc3CS2)cc1,-6,-32*,-7,11,1
COc1cccc(NC(=O)C2Cc3ccccc3CN2C(=O)c2ccco2)c1 (centres undefined),5,10,6,0,0
Cc1ccc(CNS(=O)(=O)c2cnc(N)nc2)cc1,-4,2,-6,2,0
CSCCC(NC(=O)COc1ccccc1)C(=O)N1CCCCC1 (centres undefined),0,3,-3,0,0
Cc1ccc2nc(/C(C#N)=C/c3ccc(-c4cccc([N+](=O)[O-])c4)o3)[nH]c2c1,1,1,-3,47*,-1
Cc1ccc(NC(=O)c2sc3nc(C)cc(C)c3c2N)cc1,-2,-19,-6,0,0
CC(=O)Nc1ccc(S(=O)(=O)N2CCN=C2SCc2ccc(C)cc2)cc1,16,-41*,-3,23,1
O=C(Oc1ccc2c(c1)O/C(=C\c1ccncc1)C2=O)c1cccs1,6,-10,-4,37*,0
Cc1cccc(CC(=O)NC2CC(=O)N(c3ccccc3)C2)c1 (centres undefined),5,·,1,-1,0
C=CCN(CC(=O)NC1CCS(=O)(=O)C1)S(=O)(=O)c1ccccc1C(F)(F)F (centres undefined),31*,1,-7,3,2
COc1cc(C2NC(=O)NC(c3ccccc3)=C2C(C)=O)cc(Cl)c1OCC(=O)O (centres undefined),33*,38,2,-2,0
Cc1ccc2nc(/C(C#N)=C\c3cc(O)ccc3[N+](=O)[O-])[nH]c2c1,-3,2,-6,0,0
C=CCNC(=O)c1sc(-c2ccccc2)nc1C,39*,-8,-5,1,0
O=C(/C=C/c1ccc(Cl)cc1)N1CCN(c2ncccn2)CC1,5,-10,-1,1,0
CC1=[N+](C)c2ccc3ccccc3c2C1(C)C,35*,9,5,-1,-1
CC(=O)N1CCN(C(=O)c2ccc(NS(=O)(=O)c3ccc4c(c3)OCCO4)cc2)CC1,2,-5,3,1,0
N#C/C(=C\c1ccc(N2CCOCC2)o1)c1ccccc1,5,9,-4,0,-2
CN1CCN(C(=O)CCCOc2ccc(Cl)cc2Cl)CC1,0,-9,-10,5,0
COc1ccccc1C(=O)NC(CCSC)C(=O)OC(C)C(N)=O (centres undefined),36*,8,-1,0,-1
CCOc1ccccc1CNC(=O)c1cc(-c2ccc(Cl)s2)nc2ccccc12,-5,5,2,2,1
CC1CCCN(CCCNC(=O)c2ccc3c(c2)N(Cc2cccc(Cl)c2)C(=O)c2ccccc2S3(=O)=O)C1 (centres undefined),-3,-1,-4,28,3
Cc1cc(CNC(=O)c2cc(COc3ccc(F)c(F)c3)on2)nn1C,3,-3,1,27,1
SMILES,TRHR PAM,D1 antagonist,D1 potentiator,D1 agonist,TRHR agonist
CCOc1ccc(NC(=O)Nc2cc(C(C)C)c(O)cc2C)cc1,-15,-47*,-5,0,0
CC(C(=O)Nc1ccc2c(c1)OCCO2)c1ccc([N+](=O)[O-])cc1 (centres undefined),-10,-51*,4,101*,13
Cc1ccc(CNC(=O)c2cnc(N3CCCC3)nc2C)cc1,-5,8,0,3,0
Cc1ccc(C(=O)NCCNS(=O)(=O)c2ccccc2)cn1,39*,16,-1,5,0
Cc1cc(C)c2c(c1)c1nnc(SCCN3CCCCC3)nc1n2C,2,7,0,0,0
CC(C)CN(CC(C)C)S(=O)(=O)c1ccc(C(=O)Nc2sc3c(c2C(N)=O)CCN(C(C)C)C3)cc1,9,28,-2,54*,18
COc1ccc(N2CCN(C(=O)CNC(=O)c3ccco3)CC2)cc1,0,-80*,-2,1,1
COc1ccccc1C(CCNS(=O)(=O)c1ccc(C)cc1)c1ccco1 (centres undefined),10,21,-4,42*,0
COc1cc2oc(=O)ccc2cc1[C@H](O)[C@@H](O)C(C)(C)O,39*,14,-1,-1,0
CC(=O)N1CCN(Cc2ccc(Br)s2)CC1,30*,8,2,3,0
C=CCN1C=CC(=C/C=C(/C#N)C(=O)OCC)C=C1,0,-13,13,93*,37*
CC(=O)Nc1ccc(OCC(O)Cn2cccn2)cc1 (centres undefined),-7,-35*,3,1,0
CCOC(=O)CNc1ncnc2c1nnn2C,-8,·,0,-2,1
O=C(c1ccc2c(c1)CCN2S(=O)(=O)c1ccccc1)N1CCN(c2ccccc2)CC1,33*,1,-5,1,0
CCc1ccc(OCC(=O)Nc2cc(-c3ccc(C)cc3)no2)cc1,7,-24,2,3,0
O=C(Cc1ccc(S(=O)(=O)N2CCOCC2)s1)N1CCN(c2cccc(C(F)(F)F)c2)CC1,-2,-32*,-6,14,0
Cc1nn(C)c(Cl)c1CN1CCCC(CO)(Cc2cccc(Cl)c2)C1 (centres undefined),7,-33*,-4,11,-3
Cc1ccc(S(=O)(=O)n2ccc(OC(=O)c3cccs3)n2)cc1,-6,-26,-4,30*,0
Cc1c(NC(=O)c2ccc(-c3ccc(F)cc3)o2)cccc1-c1nc2ncccc2o1,-7,-2,-2,-2,2
